This is an account of results in PubChem BioAssay (NCATS).

SMILES strings stand for the structures. Unmarked numbers belong to inactive results. Records with an inconclusive call do not appear. Calls of active or inactive are those of the source. Unless noted, the call rests on the fitted dose curve; in most records, active means well fitted curve in the direction sought with a large enough effect; inconclusive means small, poorly fitted or top-dose-only effect, or another doubt; inactive means no such curve, though single readings can be large; an effect the other way counts as inactive or inconclusive.

Assay [1] has as its target Ubiquitin carboxyl-terminal hydrolase 1 (Homo sapiens) (UniProt O94782). The assay can be described thus: Inhibitors of USP1/UAF1: Pilot qHTS (AID 504865).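 Further: rhodamine fluorescence freed from ubiquitin-rhodamine substrate followed over time; top concentration of the series differs between compounds; on the % scale 0 is the no-effect control and ±100 the full control effect; nearly all actives have a fitted effect of over 35% in size.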 The procedure, abridged: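 USP1/UAF1 complex at 1 nM preincubated 15 min at room temperature with compound, then Ub-Rho substrate added at 150 nM final. Fluorescence (480/540 nm) read kinetically in 50 mM HEPES pH 7.8, 0.5 mM EDTA, 1 mM TCEP, 0.1 mg/ml BSA, 0.01% Tween-20.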

Assay [2] is described as follows: S16 Schwann cell viability assay (CellTiter-Glo assay) (AID 624031). Further: nearly all actives have a fitted effect of over 70% in size. Further: potency means the concentration at half of the fitted maximal effect. The method in brief: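 Rat S16 Schwann cells without reporter constructs received compound or DMSO for 24 h at 37 °C under 5% CO2. Cellular ATP was then quantified by CellTiter-Glo luminescence, with vehicle wells defined as 0% activity and cell-free wells as reference.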
Assay [3] in a line: S16 Schwann cell PMP22 intronic element beta-lactamase assay (AID 624044; calls by dose curve;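 further: 0% = DMSO and -100% = potassium clavulanate positive control; nearly all actives have a fitted effect of over 15% in size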). Particulars: S16 rat Schwann cells, PMP22 element beta-lactamase FRET, 24 h; ratio activity, negative = inhibition: at 38.3 µM (top of the series). The procedure, abridged: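 Rat S16 Schwann cells with beta-Lac driven by a PMP22 intronic element, compound-treated 24 h at 37 °C. LiveBLAzer FRET B/G read: 460 nm normalized to potassium clavulanate vs DMSO; 535 nm FRET as viability; concentration-effect curves classified.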

Assay [4] can be described thus: qHTS profiling for inhibitors of Plasmodium falciparum proliferation (AID 504749). Further: nearly all actives have a fitted effect of over 60% in size. Further: potency means the concentration at half of the fitted maximal effect.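 On activity, negative = inhibition: 0% = DMSO vehicle and full inhibition = artemisinin control.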 Particulars: P. falciparum in erythrocytes, SYBR Green DNA, 72 h, at 28.7 µM (top of the series). The method in brief:
(§1)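 Parasite proliferation within erythrocytes, 72 h exposure. Endpoint: SYBR Green I fluorescence after overnight lysis at room temperature. Controls: 0.29 uM artemisinin, DMSO.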

The test system of the next assay is ATS189. Described as above. Particulars: P. falciparum in erythrocytes, SYBR Green DNA, 72 h; series mostly up to 28.7 µM. The procedure, abridged:
as §1

The subject of the next assay is C2A. The description is as above. Particulars: P. falciparum in erythrocytes, SYBR Green DNA, 72 h; series mostly up to 28.7 µM. The procedure, abridged: as §1
Another assay concerns CP191. The assay is described as above. Particulars: P. falciparum in erythrocytes, SYBR Green DNA, 72 h; series mostly up to 28.7 µM. The procedure, abridged: as §1
A further assay deals with CP192. Described as above. Particulars: P. falciparum in erythrocytes, SYBR Green DNA, 72 h; series mostly up to 28.7 µM. The procedure, abridged: as §1
Another assay has as its system CP201. Described as above. Particulars: P. falciparum in erythrocytes, SYBR Green DNA, 72 h; series mostly up to 28.7 µM. The procedure, abridged:
as §1

The next assay relates to CP215. Described as above. Particulars: P. falciparum in erythrocytes, SYBR Green DNA, 72 h; series mostly up to 28.7 µM. The procedure, abridged: as §1
A further assay relates to CP238. The description is as above. Particulars: P. falciparum in erythrocytes, SYBR Green DNA, 72 h; series mostly up to 28.7 µM. The procedure, abridged:
as §1

Another assay relates to CP325. Described as above. Particulars: P. falciparum in erythrocytes, SYBR Green DNA, 72 h; series mostly up to 28.7 µM. The method in brief: as §1
A further assay deals with ECU. Described as above. Particulars: P. falciparum in erythrocytes, SYBR Green DNA, 72 h; series mostly up to 28.7 µM. The method in brief:
as §1

The subject of a further assay is FAB9. The assay is described as above. Particulars: P. falciparum in erythrocytes, SYBR Green DNA, 72 h; series mostly up to 28.7 µM. The procedure, abridged:
as §1

For a further assay, the system named is JCK. The description is as above. Particulars: P. falciparum in erythrocytes, SYBR Green DNA, 72 h; series mostly up to 28.7 µM. The method in brief: as §1
The next assay has as its system PC49. The assay is described as above. Particulars: P. falciparum in erythrocytes, SYBR Green DNA, 72 h; series mostly up to 28.7 µM. The procedure, abridged:
as §1

Assay [5] addresses Cytochrome P450 3A4 (Homo sapiens) (UniProt P08684). The assay can be described thus: qHTS Assay for Inhibitors and Substrates of Cytochrome P450 3A4 (AID 884). Further: on the % scale 0 is the no-effect control and ±100 the full control effect; nearly all actives have a fitted effect of over 50% in size. The method in brief: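 20 nM human CYP3A4 with 25 uM Luciferin-PPXE (at KM) in 200 mM KPO4, preincubated 10 min with compound; NADPH regeneration started a 60 min RT reaction. Luciferin detected by luminescence, normalized to 57 uM ketoconazole as full inhibition.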

Assay [6] can be described thus: Confirmation and Secondary Assay for Modulators of Hemoglobin Beta Chain Splicing at IVS2 654 locus (AID 910).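 Further: per-well total GFP intensity by laser scanning cytometry after 2-day treatment; % of control where 0% means no effect.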 The procedure, abridged: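 HeLa cells stably carrying EGFP interrupted by mutant beta-globin IVS2-654 intron (CMV-driven) were treated with compound for 2 days at 37C; corrected splicing was scored as total peak GFP intensity per well (488 nm excitation, 500-520 nm emission).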

A short description of assay [7]: Confirmation and Secondary Assay for Modulators of Hemoglobin Beta Chain Splicing at IVS2 705 locus (AID 930).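 Further: HeLa cells stably expressing the EGFP-705 splicing reporter; GFP fluorescence per well restored by corrected splicing of the IVS2-705 intron in EGFP; % of control where 0% means no effect.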 The procedure, abridged:
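Per-well GFP, captured at 1 x 8 µm resolution with 488 nm excitation, served as the read-out for HeLa EGFP-705 cells incubated 2 days with test compound versus DMSO.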

Sequence of Ubiquitin carboxyl-terminal hydrolase 1 (Homo sapiens) (O94782 whole entry, looked up): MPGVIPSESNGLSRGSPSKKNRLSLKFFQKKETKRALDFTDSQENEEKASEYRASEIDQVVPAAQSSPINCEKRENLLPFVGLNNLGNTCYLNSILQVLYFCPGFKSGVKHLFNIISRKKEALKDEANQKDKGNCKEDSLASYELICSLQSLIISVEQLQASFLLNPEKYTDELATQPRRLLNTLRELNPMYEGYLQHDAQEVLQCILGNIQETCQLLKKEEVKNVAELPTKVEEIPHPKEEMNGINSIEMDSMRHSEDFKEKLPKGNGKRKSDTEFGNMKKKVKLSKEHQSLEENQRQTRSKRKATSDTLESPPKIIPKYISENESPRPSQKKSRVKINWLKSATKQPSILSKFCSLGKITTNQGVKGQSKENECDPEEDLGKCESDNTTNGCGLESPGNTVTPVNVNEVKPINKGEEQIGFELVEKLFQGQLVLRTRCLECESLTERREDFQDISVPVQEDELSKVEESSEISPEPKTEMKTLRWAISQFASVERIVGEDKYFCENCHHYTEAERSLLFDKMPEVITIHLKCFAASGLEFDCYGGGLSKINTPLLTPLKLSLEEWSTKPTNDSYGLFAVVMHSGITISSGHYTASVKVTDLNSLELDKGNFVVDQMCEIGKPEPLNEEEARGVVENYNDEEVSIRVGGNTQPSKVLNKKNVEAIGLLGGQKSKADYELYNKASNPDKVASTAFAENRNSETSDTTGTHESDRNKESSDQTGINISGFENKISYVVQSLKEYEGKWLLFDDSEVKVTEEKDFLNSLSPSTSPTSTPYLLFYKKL
Sequence of Cytochrome P450 3A4 (Homo sapiens) (P08684 whole entry, looked up): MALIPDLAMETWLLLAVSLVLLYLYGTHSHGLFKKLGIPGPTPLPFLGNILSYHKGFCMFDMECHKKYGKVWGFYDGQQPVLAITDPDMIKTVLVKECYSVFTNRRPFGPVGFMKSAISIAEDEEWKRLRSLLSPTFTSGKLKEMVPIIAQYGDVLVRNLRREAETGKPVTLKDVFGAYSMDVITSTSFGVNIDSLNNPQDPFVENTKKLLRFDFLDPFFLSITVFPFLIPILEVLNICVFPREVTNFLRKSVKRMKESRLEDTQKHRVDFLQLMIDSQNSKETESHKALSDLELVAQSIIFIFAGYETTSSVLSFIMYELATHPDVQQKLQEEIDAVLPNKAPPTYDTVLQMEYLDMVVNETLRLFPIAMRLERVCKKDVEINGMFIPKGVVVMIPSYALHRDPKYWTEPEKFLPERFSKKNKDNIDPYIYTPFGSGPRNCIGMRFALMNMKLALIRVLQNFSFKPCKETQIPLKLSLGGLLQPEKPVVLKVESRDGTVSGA

For the compound `CC(CO)NC(=O)C1C=C2c3cccc4[nH]cc(c34)CC2N(C)C1` (centres undefined), the Potency entry (in [1]; in assay [2]; in assay [3]; in the assay on ATS189; in the assay on C2A; with CP191) was “inactive” each time. Also, the Potency result in the assay on CP192, in the assay with CP201, in the assay on CP215, in the assay with CP238, with CP325 and in the assay with ECU was “inactive” in each case. Further, the Potency result in the assay on FAB9, in the assay with JCK and in the assay on PC49 was “inactive” in each case. The activity, negative = inhibition in [4] (parasite line A) is -10.6%; in [4] (parasite line B), -8.5%.

On to `C#CCN1CC(=O)N(COC(=O)[C@@H]2[C@@H](C=C(C)C)C2(C)C)C1=O`, for which the Potency entry (in [2]; in assay [3]; in the assay on ATS189; in the assay on C2A; in the assay on CP191; in the assay on CP192) was “inactive” in each case. Further, the Potency entry in the assay on CP201, in the assay on CP238, with CP325, with ECU, in the assay on FAB9 and with JCK was “inactive” throughout. Moreover, the Potency result in the assay on PC49 is “inactive”. Besides, the activity, negative = inhibition in [4] (parasite line A) is 4.89%; in [4] (parasite line B), 10.9%.

As for `CC(=O)Oc1ccc2c3c1OC1[C@@H](OC(C)=O)C=C[C@H]4[C@H](C2)N(C)CC[C@]314` (some centres undefined), the Potency entry (in [1]; in assay [2]; in [3]; in the assay on ATS189; in the assay with C2A; in the assay on CP191) was “inactive” throughout. For the same compound, the Potency entry with CP192, in the assay on CP201, with CP215, in the assay with CP238, in the assay with CP325 and with ECU was “inactive” each time. Besides, the Potency entry in the assay on FAB9, with JCK and in the assay on PC49 was “inactive” in each case. The activity, negative = inhibition was 15.5% in assay [4] (parasite line A) and 9.45% in assay [4] (parasite line B).

Consider `CCCCCCC(=O)O[C@H]1CC[C@H]2[C@@H]3CCC4CC(=O)C=C(C)[C@]4(C)[C@H]3CC[C@]12C` (some centres undefined), for which the Potency entry (in assay [2]; in assay [3]; with ATS189; in the assay on C2A; with CP191; in the assay with CP192) was “inactive” each time. In addition, the Potency result in the assay with CP201, with CP215, in the assay with CP238, in the assay with CP325, with ECU and in the assay with FAB9 was “inactive” throughout. For the same compound, the Potency entry in the assay on JCK and in the assay with PC49 was “inactive” in each case. Also, the figures for the activity, negative = inhibition in [4] (parasite line A) and in assay [4] (parasite line B) were -7.1% and -5.28%, respectively.

With `CC1CC[C@@]2(NC1)OC1CC3C4CC[C@@H]5CC(O)CC[C@@]5(C)C4CC[C@]3(C)C1C2C` (some centres undefined), the Potency entry (in [5]; in assay [6]; in assay [2]; in assay [3]; with ATS189; in the assay on C2A) was “inactive” each time. Also, the Potency entry in the assay with CP191, in the assay on CP192, in the assay on CP201, in the assay with CP215, with CP238 and in the assay on CP325 was “inactive” in each case. For the same compound, the Potency result with FAB9, with JCK and with PC49 was “inactive” each time. Further, the outcome in assay [7] was inactive. Also, in the assay with ECU, the Potency was 12.6 µM (active).

`C[C@@H](N)[C@@H](O)c1ccc(O)c(O)c1`: the Potency result (in assay [1]; in assay [3]; with ATS189; in the assay on C2A; in the assay on CP191; in the assay with CP192) was “inactive” in each case. Further, the Potency entry with CP201, in the assay on CP215, in the assay with CP238, in the assay on CP325, with ECU and with FAB9 was “inactive” in each case. Also, the Potency result in the assay with JCK and with PC49 was “inactive” in each case. Also, the Potency in [2] is 28.7 µM (active). Further, the activity, negative = inhibition in [4] (parasite line A) is -5.35%; in assay [4] (parasite line B), 7.25%.

As for `CCCC(C)C1(CC)C(=O)NC(=S)NC1=O` (centres undefined), the Potency entry (in [2]; in assay [3]; in the assay with ATS189; with C2A; in the assay on CP191; in the assay on CP201) was “inactive” each time. Besides, the Potency entry with CP215, in the assay with CP238, in the assay on CP325, with ECU, with FAB9 and in the assay with JCK was “inactive” throughout. Further, in the assay with PC49, the Potency result was “inactive”. The results for the activity, negative = inhibition in [4] (parasite line A) and in [4] (parasite line B) were 0.271% and 18%, respectively.

As to `C=C1CC2C(CC[C@]3(C)C(=O)CCC23)[C@]2(C)C=CC(=O)C=C12` (some centres undefined), the Potency entry (in assay [5]; in assay [6]; in assay [1]; in assay [2]; with ATS189; in the assay on C2A) was “inactive” in each case. Further, the Potency result in the assay with CP191, in the assay on CP192, with CP201, with CP215, in the assay on CP238 and in the assay on CP325 was “inactive” throughout. The Potency result with ECU, with FAB9, in the assay with JCK and with PC49 was “inactive” throughout. The compound was classed as inactive in [7]. In [4] (parasite line B), the activity, negative = inhibition was 0.0393%.

As for `C[C@]12CCC3C(CCC4=C(Cl)C(=O)CC[C@@]43C)C1CCC2O` (some centres undefined), the Potency entry (in assay [1]; in assay [2]; with ATS189; with C2A; in the assay on CP191; in the assay on CP192) was “inactive” each time. Besides, the Potency result with CP201, in the assay on CP215, with CP238, in the assay with CP325, with ECU and in the assay on FAB9 was “inactive” in each case. Besides, the Potency entry with JCK and in the assay on PC49 was “inactive” each time. For the same compound, the results for the activity, negative = inhibition in assay [4] (parasite line A) and in [4] (parasite line B) were -5.63% and -11.9%, respectively.

Regarding `C#CC1(O)C=CC2C3CCC4=CC(=O)CCC4C3CCC21CC` (centres undefined), the Potency entry (in [1]; in assay [2]; in assay [3]; in the assay with ATS189; in the assay on C2A; in the assay on CP238) was “inactive” each time. Moreover, the Potency result with ECU and in the assay with JCK was “inactive” each time. Further, the Potency was 5.01 µM (active) in the assay with CP191, 9.53 µM (active) in the assay on CP215 and 12 µM (active) with CP325.
